Results as given in PubChem BioAssay AID1159580 (chemical genetic matrix, 2015).
Several values for one entry are separate records, joined by “and”; a condition that tells them apart may be missing. Equal entries are not always repeated. The whole screen tested about 5,500 compounds, of which about 2,000 (36%) were called active. Inconclusive results (about 18%) are left out. No stated cut-off is given here; in the data, active means normalized growth mostly below about 0.91 (no sharp cut-off); inconclusive means no clear call, values can overlap the other calls; inactive means mostly above about 0.92. This is one part of the list.

Assay: chemical genetic growth profiling, strain panel (AID 1159580);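 further: tested at 20 µM; growth read once vehicle control cultures reached saturation at 30 °C; 1 = growth at the plate median or of vehicle wells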
Conditions: growth OD

Measured: normalized growth

O=C(O)c1cc2cc(Cc3cccnc3)ccc2o1
inactive: S. cerevisiae deletion strains, locus YAL013W, strain DEP1, stronger effect = lower value 1.02 | S. cerevisiae deletion strains, locus YAL040C, strain CLN3, stronger effect = lower value 0.986 | S. cerevisiae deletion strains, locus YBR021W, strain FUR4, stronger effect = lower value 1 | S. cerevisiae deletion strains, locus YBR229C, strain ROT2, stronger effect = lower value 1.01 | S. cerevisiae deletion strains, locus YCL029C, strain bik1, stronger effect = lower value 0.995 | S. cerevisiae deletion strains, locus YCL061C, strain MRC1 (second series), stronger effect = lower value 1.01 | S. cerevisiae deletion strains, locus YDL035C, strain GPR1, stronger effect = lower value 0.994 | S. cerevisiae deletion strains, locus YDL074C, strain BRE1, stronger effect = lower value 0.995 | S. cerevisiae deletion strains, locus YDL101C, strain DUN1, stronger effect = lower value 1.01 | S. cerevisiae deletion strains, locus YDL134C, strain PPH21, stronger effect = lower value 0.993 | S. cerevisiae deletion strains, locus YDL185W, strain tfp1, stronger effect = lower value 0.994 | S. cerevisiae deletion strains, locus YDL192W, strain arf1, stronger effect = lower value 1 | S. cerevisiae deletion strains, locus YDR101C, strain arx1, stronger effect = lower value 1.02 | S. cerevisiae deletion strains, locus YDR162C, strain NBP2, stronger effect = lower value 1 | S. cerevisiae deletion strains, locus YDR318W, strain mcm21, stronger effect = lower value 0.986 | S. cerevisiae deletion strains, locus YDR363W, strain ESC2, stronger effect = lower value 1.01 | S. cerevisiae deletion strains, locus YDR388W, stronger effect = lower value 0.989 | S. cerevisiae deletion strains, locus YDR502C, strain sam2, stronger effect = lower value 0.996 | S. cerevisiae deletion strains, locus YEL061C, strain CIN8, stronger effect = lower value 1 | S. cerevisiae deletion strains, locus YER002W, strain NOP16, stronger effect = lower value 0.99 | S. cerevisiae deletion strains, locus YER110C, stronger effect = lower value 0.995 | S. cerevisiae deletion strains, locus YER155C, strain BEM2, stronger effect = lower value 1.01 | S. cerevisiae deletion strains, locus YER167W, strain BCK2, stronger effect = lower value 1 | S. cerevisiae deletion strains, locus YGL078C, strain dbp3, stronger effect = lower value 0.991 | S. cerevisiae deletion strains, locus YGL086W, strain mad1, stronger effect = lower value 0.998 | S. cerevisiae deletion strains, locus YGL248W, strain PDE1, stronger effect = lower value 1 | S. cerevisiae deletion strains, locus YGR135W, strain pre9, stronger effect = lower value 1.01 | S. cerevisiae deletion strains, locus YGR229C, strain SMI1, stronger effect = lower value 1.05 | S. cerevisiae deletion strains, locus YGR252W, strain gcn5, stronger effect = lower value 0.92 | S. cerevisiae deletion strains, locus YHR030C, strain SLT2, stronger effect = lower value 0.997 | S. cerevisiae deletion strains, locus YHR079C, strain IRE1 (second series), stronger effect = lower value 0.985 | S. cerevisiae deletion strains, locus YHR094C, strain hxt1, stronger effect = lower value 0.995 | S. cerevisiae deletion strains, locus YHR129C, strain ARP1, stronger effect = lower value 0.997 | S. cerevisiae deletion strains, locus YHR200W, strain rpn10, stronger effect = lower value 0.994 | S. cerevisiae deletion strains, locus YIL066C, strain RNR3, stronger effect = lower value 1.01 | S. cerevisiae deletion strains, locus YIL073C, strain SPO22, stronger effect = lower value 1.01 | S. cerevisiae deletion strains, locus YIL125W, strain kgd1, stronger effect = lower value 0.999 | S. cerevisiae deletion strains, locus YIR030C, strain dcg1, stronger effect = lower value 0.995 | S. cerevisiae deletion strains, locus YJL095W, strain BCK1, stronger effect = lower value 1.01 | S. cerevisiae deletion strains, locus YJL134W, strain LCB3, stronger effect = lower value 1 | S. cerevisiae deletion strains, locus YJL168C, strain set2, stronger effect = lower value 0.991 | S. cerevisiae deletion strains, locus YJL187C, strain SWE1 (second series), stronger effect = lower value 1.01 | S. cerevisiae deletion strains, locus YJR043C, strain POL32, stronger effect = lower value 1.02 | S. cerevisiae deletion strains, locus YJR075W, strain HOC1, stronger effect = lower value 1.01 | S. cerevisiae deletion strains, locus YKL009W, strain mrt4, stronger effect = lower value 0.983 | S. cerevisiae deletion strains, locus YKL068W, stronger effect = lower value 0.992 | S. cerevisiae deletion strains, locus YKL085W, strain MDH1 (second series), stronger effect = lower value 0.999 | S. cerevisiae deletion strains, locus YKL085W, strain MDH1, stronger effect = lower value 0.999 | S. cerevisiae deletion strains, locus YKL190W, strain CNB1, stronger effect = lower value 1.01 | S. cerevisiae deletion strains, locus YKR001C, strain vps1, stronger effect = lower value 0.997 | S. cerevisiae deletion strains, locus YLR039C, strain RIC1, stronger effect = lower value 1.01 | S. cerevisiae deletion strains, locus YLR058C, strain SHM2, stronger effect = lower value 1.01 | S. cerevisiae deletion strains, locus YLR102C, strain apc9, stronger effect = lower value 0.991 | S. cerevisiae deletion strains, locus YLR262C, strain YPT6, stronger effect = lower value 1.03 | S. cerevisiae deletion strains, locus YLR268W, strain sec22, stronger effect = lower value 0.986 | S. cerevisiae deletion strains, locus YLR330W, strain CHS5, stronger effect = lower value 1.01 | S. cerevisiae deletion strains, locus YLR342W, strain FKS1 (second series), stronger effect = lower value 0.988 | S. cerevisiae deletion strains, locus YLR371W, strain rom2, stronger effect = lower value 0.988 | S. cerevisiae deletion strains, locus YLR418C, strain cdc73, stronger effect = lower value 0.975 | S. cerevisiae deletion strains, locus YML016C, strain PPZ1, stronger effect = lower value 1 | S. cerevisiae deletion strains, locus YML032C, strain rad52, stronger effect = lower value 0.995 | S. cerevisiae deletion strains, locus YML124C, strain tub3, stronger effect = lower value 0.994 | S. cerevisiae deletion strains, locus YMR078C, strain ctf18, stronger effect = lower value 0.995 | S. cerevisiae deletion strains, locus YMR223W, strain ubp8, stronger effect = lower value 0.995 | S. cerevisiae deletion strains, locus YMR263W, strain SAP30, stronger effect = lower value 1 | S. cerevisiae deletion strains, locus YMR307W, strain GAS1, stronger effect = lower value 0.967 and 0.989 | S. cerevisiae deletion strains, locus YNL067W, strain RPL9B, stronger effect = lower value 1 | S. cerevisiae deletion strains, locus YNL153C, strain GIM3, stronger effect = lower value 1.02 | S. cerevisiae deletion strains, locus YNL175C, strain NOP13, stronger effect = lower value 1 | S. cerevisiae deletion strains, locus YNL197C, strain WHI3, stronger effect = lower value 1.02 | S. cerevisiae deletion strains, locus YNL224C, strain SQS1, stronger effect = lower value 1.02 | S. cerevisiae deletion strains, locus YNL233W, strain BNI4, stronger effect = lower value 1 | S. cerevisiae deletion strains, locus YNL250W, strain rad50, stronger effect = lower value 0.989 | S. cerevisiae deletion strains, locus YNL271C, strain bni1, stronger effect = lower value 0.999 | S. cerevisiae deletion strains, locus YNL298W, strain CLA4, stronger effect = lower value 0.981 | S. cerevisiae deletion strains, locus YNL307C, strain MCK1, stronger effect = lower value 0.995 | S. cerevisiae deletion strains, locus YNR052C, strain pop2, stronger effect = lower value 0.99 | S. cerevisiae deletion strains, locus YOL006C, strain TOP1, stronger effect = lower value 1.04 | S. cerevisiae deletion strains, locus YOL012C, strain htz1 1.18 | S. cerevisiae deletion strains, locus YOL147C, strain pex11, stronger effect = lower value 0.995 | S. cerevisiae deletion strains, locus YOR061W, strain CKA2, stronger effect = lower value 1.01 | S. cerevisiae deletion strains, locus YOR069W, strain VPS5, stronger effect = lower value 1 | S. cerevisiae deletion strains, locus YOR083W, strain WHI5 (second series), stronger effect = lower value 1.03 | S. cerevisiae deletion strains, locus YOR136W, strain idh2, stronger effect = lower value 0.997 | S. cerevisiae deletion strains, locus YOR144C, strain elg1, stronger effect = lower value 0.995 | S. cerevisiae deletion strains, locus YOR184W, strain ser1, stronger effect = lower value 0.988 | S. cerevisiae deletion strains, locus YOR316C, strain cot1, stronger effect = lower value 0.992 | S. cerevisiae deletion strains, locus YPL055C, strain LGE1, stronger effect = lower value 1.03 and 1.01 | S. cerevisiae deletion strains, locus YPL241C, strain CIN2, stronger effect = lower value 1.01 | S. cerevisiae deletion strains, locus YPR119W, strain clb2, stronger effect = lower value 0.992 | S. cerevisiae deletion strains, locus YPR141C, strain kar3, stronger effect = lower value 0.996 | S. cerevisiae deletion strains, locus YPR163C, strain tif3, stronger effect = lower value 0.993 | S. cerevisiae deletion strains, locus YPR167C, strain met16, stronger effect = lower value 0.991 | S. cerevisiae deletion strains, strain wtn01, stronger effect = lower value 0.986 | S. cerevisiae strains, strain wild type, stronger effect = lower value 1
